AMA1-RON2 inh: qHTS for Inhibitors of AMA1-RON; Towards Development of Antimalarial Drug Lead: Primary Screen; Plasmodium falciparum AMA1 (3D7) - RON2 peptide interaction; AlphaScreen AMA1-biotinylated RON2 peptide binding; Potency, µM (series often up to 58.2 µM), for inactives: at the highest dose activity change, negative = inhibition, most hits filed as inhibitors; hit rate 0.2% among 360,000;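 note: potency is the fitted concentration of half-maximal effect; 0% = vehicle wells and -100% = peptide control; nearly all actives have a fitted effect of over 45% in size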
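AMA1 (3D7) with his tag at 25 nM final met compounds first, then biotinylated RON2 peptide at 25 nM; detection used donor plus acceptor beads, 10 µg/mL apiece, read by AlphaScreen after 30 min at room temperature.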
NS1 function inh: qHTS Assay for Inhibitors of Influenza NS1 Protein Function; AID 2326, 2010; Potency, µM (doses to about 46.1 µM), for inactives: at the highest dose activity, positive = more growth; hit rate 0.4% among 270,000; calls by dose curve; note: potency is the fitted concentration of half-maximal effect; actives are rising curves; nearly all actives have a fitted effect of over 50% in size
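Growth recovery, yeast-based: influenza A NS1 expressed in S. cerevisiae causes slow growth, and suppressors are detected by OD600. The parent strain without NS1 is used as positive control.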
AmpC no deterg: qHTS Inhibitors of AmpC Beta-Lactamase (assay without detergent); AmpC nitrocefin hydrolysis, absorbance 480 nm, 0.0001% Triton; hit rate 0.52% among 330,000; Potency, µM (top dose mostly 57.1 µM), without a hit: top-dose activity change, negative = inhibition, most hits filed as inhibitors;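 note: potency is the fitted concentration of half-maximal effect; plate controls were no compound for no effect and no enzyme for full effect; nearly all actives have a fitted effect of over 20% in size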
Target sequence (P00811 whole entry, looked up): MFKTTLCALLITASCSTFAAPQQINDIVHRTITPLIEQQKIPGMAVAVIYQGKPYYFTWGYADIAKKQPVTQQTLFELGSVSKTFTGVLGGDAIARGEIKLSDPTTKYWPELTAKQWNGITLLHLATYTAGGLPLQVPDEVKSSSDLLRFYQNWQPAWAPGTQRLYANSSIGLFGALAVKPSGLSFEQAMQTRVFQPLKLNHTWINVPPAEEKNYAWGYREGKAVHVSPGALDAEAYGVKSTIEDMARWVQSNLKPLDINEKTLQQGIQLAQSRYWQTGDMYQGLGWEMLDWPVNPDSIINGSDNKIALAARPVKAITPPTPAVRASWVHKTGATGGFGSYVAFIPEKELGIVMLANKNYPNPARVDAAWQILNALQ
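AmpC (5.3 nM in the dispensed reagent) in 20 mM phosphate pH 7.0 with 0.01% (detergent screen) or 0.0001% Triton X-100 was preincubated with compounds for 15 min at room temperature. Nitrocefin was then added from an 800 uM solution, and hydrolysis was followed at 480 nm.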
AmpC inh detg: qHTS Inhibitors of AmpC Beta-Lactamase (assay with detergent); Potency, µM (highest dose often 114 µM), for inactives: at the highest dose activity change, negative = inhibition, actives largely listed as inhibitors; hit rate 0.041% among 370,000; P00811; AmpC hydrolysis of nitrocefin, absorbance 480 nm, 0.01% Triton;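 note: potency is the fitted concentration of half-maximal effect; 0% = no-compound wells and -100% = no-enzyme wells; nearly all actives have a fitted effect of over 25% in size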
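20 mM phosphate pH 7.0 + 0.01% (detergent screen) or 0.0001% Triton X-100; 5.3 nM AmpC reagent; cpd preinc 15 min RT; nitrocefin (800 uM stock) to start; A480 q20 s × 4 min; Activity was normalised to no-enzyme and no-compound control wells.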
SARS PLP yeast: qHTS of Yeast-based Assay for SARS-CoV PLP | S. cerevisiae expressing SARS-CoV PLpro, growth rescue | hit rate 0.19% among 330,000 | AID 485353, 2010 | Potency, µM (titrated, usually from 32.9 µM), for inactives: top-dose activity, positive = growth rescue, most hits filed as activators; calls by dose curve; note: potency is the fitted concentration of half-maximal effect; 0% is about no effect; nearly all actives have a fitted effect of over 55% in size
NS1 inh valid: Assay for Inhibitors of Influenza NS1 Protein Function: Hit Validation. shares compounds with NS1 function inh. influenza NS1 function cell assay, 15-point titration. activity change, negative = inhibition, % at 32.9 µM. 1,400 tested, under 10 active. AID 492980, 2010; calls by dose curve; note: 0% is about no effect
PR8 titer: Assay for Inhibitors of Influenza NS1 Protein Function: Influenza virus replication assay in MDCK cells infected with virus A/PR/8/34. MDCK infected influenza A/PR/8/34, virus titer TCID50; stronger effect = lower value. hit rate 30% among 95. AID 504647, 2011. shares compounds with NS1 function inh. virus titer (log TCID50), log10 TCID50 at 5 µM; call rule not given here
* = called active by the depositor; ? = inconclusive; . = no result shown; [ ] = another dose, or the depositor's remark. This is a sample that favours compounds with a hit; in the whole collection about 0.99% have one here. Unless noted, calls come from the whole dose curve; as a rule, active = well fitted curve in the direction sought with a large enough effect; inconclusive = small, poorly fitted or top-dose-only effect, or another doubt; inactive = no such curve, though single readings can be large; an effect the other way counts as inactive or inconclusive.

SMILES	AMA1-RON2 inh	NS1 function inh	AmpC no deterg	AmpC inh detg	SARS PLP yeast	NS1 inh valid	others
CCC12CN3CC(C)(CN(C1)C3c1c[nH]c3ccc(OC)cc13)C2=O (stereo not given)	.	.	.	-10%	.	.
CC1Cc2nc(SCC(=O)Nc3nccs3)n(Cc3ccccc3)c(=O)c2S1 (stereo not given)	-3%	20µM*	-31%	-2%	16%	-17
Cc1ccc(S(=O)(=O)N2CCN(C(=O)CC(C)n3cncn3)CC2)cc1C (stereo not given)	1%	?	-1%	2%	4%	-9
CCCc1cc(=O)[nH]c(SCC(=O)CSc2nc(CCC)cc(=O)[nH]2)n1	86%	8.9µM*	-19%	?	3%	30
O=C(NNc1nc(-c2ccccc2)cs1)c1ccco1	0%	4µM*	-39%	-7%	-12%	11
Cc1ccc(NC(=S)N2CCN(Cc3ccccc3)CC2)c(C)c1	-12%	?	32%	-11%	-8%	-16
COc1ccc(-c2nc(C)c(CCNC(=O)C(=O)Nc3cc(C)cc(C)c3)s2)cc1OC	.	.	.	-4%	.	.
CCOc1ccc2[nH]c(=O)c(CN(Cc3ccc(F)cc3)C(=O)c3ccco3)cc2c1	-6%	11µM*	-12%	-15%	-2%	-11
Oc1ccc(/C=N/Nc2ncnc3c2ncn3Cc2ccccc2)cc1O	8%[2.32 µM]	14µM*	-28%	?	?	0
Cc1ccsc1C=Nc1c(C)n(C)n(-c2ccccc2)c1=O	2%	0%	-14%	-23%	4%	.
Cc1c(C(=O)OC2CCCCCC2)[nH]c2c1C(=O)CC(c1ccc(N(C)C)cc1)C2 (stereo not given)	.	.	.	-6%	.	.
Cc1cc(C)cc(NC(=O)CSc2nnc(-c3ccccc3C)o2)c1	-6%	?	-31%	-11%	8%	-14
N#C/C(=C\c1ccccc1[N+](=O)[O-])C(=O)NC1CCCCC1	-1%	.	-13%	9%	-23%	.
CCC(Cn1nnc2ccccc2c1=O)NC(=O)Nc1cccc(Cl)c1 (stereo not given)	.	.	.	3%	.	.
Cc1cccc(NC(=O)CSc2nnc(-c3ccccc3C)o2)c1	-3%	-4%	-15%	-6%	6%	.
CCS(=O)(=O)c1nnnn1-c1ccccc1S(C)(=O)=O	10%	14µM*	-4%	1%	1%	5
Cn1c(/N=C/c2cccs2)nc2ccccc21	1%	0%	-9%	-3%	-3%	.
O=C(CNC(=O)c1cccc(Br)c1)N/N=C/c1cccs1	7%	-2%	-28%	?	2%	.
C=C(C)Cn1c(SCC(=O)c2ccc(Br)cc2)nc2sc3c(c2c1=O)CCCC3	.	.	.	13%	.	.
O=C(COC(=O)c1cccc(S(=O)(=O)N2CCOCC2)c1)Nc1nc(-c2ccccc2Cl)cs1	-5%	11µM*	-23%	-9%	0%	?
Cc1ccc(-c2nc(CNC(=O)Nc3ccccc3)c(C)o2)cc1	.	.	.	2%	.	.
COc1ccc(OC)c(C2CC(=O)N3CN(c4ccccc4)CSC3=C2C#N)c1 (stereo not given)	15%	-43%	-38%	?	3%	.
CCCCOc1c(Br)cc(/C=C2\N=C(C)OC2=O)cc1OCC	8%	3.5µM*	12%	9%	9%	-2
Oc1c(C(c2ccccc2)N2CCCCC2)sc2ncnn12 (stereo not given)	0%	?	-11%	-3%	1%	1
O=C(/C=C/c1ccco1)NC(=S)Nc1cccc([N+](=O)[O-])c1	8%	22µM*	-27%	-2%	7%	0
SMILES	AMA1-RON2 inh	NS1 function inh	AmpC no deterg	AmpC inh detg	SARS PLP yeast	NS1 inh valid	others
COCc1cc(CN2CCCC2)c(O)c2ncccc12	9.5µM*	0.71µM*	64%	-4%	0%	?
COc1ccc(OC)c(/C=N/NC(=O)Cc2nc3ccccc3[nH]2)c1	-3%	2µM*	-27%	-9%	-9%	10
N#Cc1c(N2CCN(C(=O)c3ccccc3)CC2)nc(-c2ccccc2)c2c1CCCC2	8%	17%	14%	-1%	2%	.
COc1ccc(-c2nc(CSCC(=O)NCCc3ccc(OC)c(OC)c3)c(C)o2)cc1	.	.	.	-7%	.	.
COc1ccc(C[C@@H]2C(=O)N[C@H](C)C(=O)N(C)[C@@H]3Cc4ccc(cc4)Oc4cc(ccc4O)C[C@H](C(=O)N[C@@H](C)C(=O)N[C@H](C)C(=O)N2C)N(C)C3=O)cc1	.	-5%	.	.	.	.
COc1ccc2nc(SCC(C)=O)c(C#N)cc2c1	-9%	2%	-12%	7%	9%	.
COc1ccccc1-n1cc(-c2ccccc2)c2c(=S)nc[nH]c21	-5%	14µM*	13%	-2%	12%	-21
CC1=NN(c2ccc(C(=O)O)cc2)C(=O)/C1=C/c1ccc(-c2ccccc2F)o1	.	-1%	-1%	1%	1%	.
COc1ccc(CCNC(=O)c2ccccc2NS(=O)(=O)c2cc(C(=O)O)ccc2OC)cc1	-2%	?	-28%	-9%	1%	2
COc1ccc(-n2c(SCC(=O)Nc3ccc(Br)cc3)nc(O)cc2=O)cc1	0%	18%	?	7%	2%	.
Cc1cc(C)c(S(=O)(=O)NCC(c2ccc(N(C)C)cc2)N2CCOCC2)c(C)c1 (stereo not given)	.	.	.	-1%	.	.
O=C(Nc1ccc(Br)cc1F)C1CCN(c2nc3ccccc3[nH]2)CC1	.	.	.	-7%	.	.
Cc1ccc(NC(=O)CN(C)S(=O)(=O)c2cccs2)cc1F	0%	-2%	-4%	0%	-7%	.
CC1(C)SC(=S)N(NC(=O)Nc2ccccc2)C1N(O)C(=O)Nc1cccc2ccccc12 (stereo not given)	30%	22µM*	-10%	9%	4%	9
CC(=O)c1ccc(NS(=O)(=O)c2cccc(C(=O)Nc3ccccc3C(=O)O)c2)cc1	-1%	13µM*	-31%	-18%	6%	31
Cc1ccccc1CSc1cn(CC(=O)N2CCCC2)c2ccccc12	.	.	.	5%	.	.
CN(C)CCCNc1cc(O)c2c(c1O)C(=O)c1ccccc1C2=O	.	-9%	.	.	.	.
O=C(Nc1ccc2c(c1)CCC2)c1cccc(S(=O)(=O)N2CCN(c3ccccc3)CC2)c1	15%	13µM*	-23%	-6%	-2%	-18

Screens: PubChem BioAssay, National Center for Advancing Translational Sciences (NCATS)
